Results from PubChem BioAssay (NCI).
Compounds without any hit were thinned out: in the full panel of roughly 79,000, 15% have a hit. Active and inactive are the calls of the source. Cut-off read from the data, not from the text of the source: active = growth inhibition above about 70%; inactive = the rest.

How the values were obtained:
[1] = NCI Yeast Anticancer Drug Screen. Data for the rad52 strain (AID 147);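 note: 0% = growth of vehicle-treated control cultures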; conditions: S. cerevisiae rad52 mutant growth inhibition, hits give high values
Outline: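 Read-out: growth inhibition versus vehicle-treated controls. Cells were a DNA repair-deficient yeast strain treated with compounds.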

[2] = NCI Yeast Anticancer Drug Screen. Data for the wt1 strain (AID 149);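 note: 0% = growth of vehicle-treated wt1 cultures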; conditions: S. cerevisiae wt1 strain (SPY 50644) growth inhibition, hits give high values
Outline: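 Yeast wt1 strain exposed to compounds; growth inhibition measured relative to vehicle-treated controls.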

[3] = NCI Yeast Anticancer Drug Screen. Data for the rad50EPP+ strain (AID 151);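 note: 0% = growth of vehicle-treated control cultures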; conditions: S. cerevisiae rad50 mutant strain, hits give high values
Outline: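 Growth inhibition read against vehicle controls in rad50EPP+ yeast, a strain altered in DNA damage repair, after compound exposure.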

[4] = NCI Yeast Anticancer Drug Screen. Data for the mgt1 strain (AID 153); conditions: S. cerevisiae mgt1 mutant growth inhibition, hits give high values
Outline: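 mgt1 yeast grown with test compound; read-out is growth inhibition versus vehicle-treated cultures.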

[5] = NCI Yeast Anticancer Drug Screen. Data for the rad50 strain (AID 155);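 note: 0% = growth of vehicle-only cultures of the same strain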; conditions: S. cerevisiae rad50 strain growth inhibition, hits give high values
Outline: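 Yeast carrying a defined DNA repair defect were exposed to test compounds, and growth was compared with vehicle-treated controls to give percent inhibition.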

[6] = NCI Yeast Anticancer Drug Screen. Data for the mec2-1 strain (AID 157); conditions: S. cerevisiae mec2-1 strain, hits give high values
Outline: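 Yeast mec2-1 mutant treated with compound. Readout: growth inhibition vs vehicle controls.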

[7] = NCI Yeast Anticancer Drug Screen. Data for the rad14 strain (AID 159);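 note: 0% = growth of vehicle-treated control cultures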; conditions: S. cerevisiae rad14 strain growth inhibition, hits give high values
Outline: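 Yeast cells carrying a defined DNA-repair defect were exposed to compounds, and growth inhibition was calculated relative to vehicle-treated control cultures.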

[8] = NCI Yeast Anticancer Drug Screen. Data for the sgs1 mgt1 strain (AID 161);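 note: 0% = growth of cultures given vehicle only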; conditions: S. cerevisiae sgs1 mgt1 strain, hits give high values
Outline: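 Inhibition of yeast growth, normalised to vehicle-treated controls, is reported for a strain bearing genetic alterations in DNA damage repair.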

[9] = NCI Yeast Anticancer Drug Screen. Data for the CLN2oe strain (AID 163);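 note: 0% = growth of vehicle-only control cultures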; conditions: S. cerevisiae CLN2oe strain, hits give high values
Outline: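 Read-out: yeast growth inhibition, expressed relative to vehicle-only controls. The strain bears an engineered cell-cycle alteration.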

[10] = NCI Yeast Anticancer Drug Screen. Data for the cln2 rad14 strain (AID 165);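 note: 0% = growth equal to vehicle treated cultures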; conditions: S. cerevisiae cln2 rad14 strain, hits give high values
Outline: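 cln2 rad14 yeast strain; compound exposure; growth inhibition read vs vehicle controls.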

[11] = NCI Yeast Anticancer Drug Screen. Data for the bub3 strain (AID 167); conditions: S. cerevisiae bub3 mutant strain, hits give high values
Outline: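 Compounds were applied to a genetically altered yeast strain carrying a cell-cycle control defect. Growth inhibition was scored against vehicle-treated controls.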

[12] = NCI Yeast Anticancer Drug Screen. Data for the wt2 strain (AID 169);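 note: 0% = growth of vehicle-treated yeast cultures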; conditions: S. cerevisiae wt2 strain growth inhibition, hits give high values
Outline: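 Read-out: growth inhibition versus vehicle-treated control cultures after compound exposure of the yeast strain.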

[13] = NCI Yeast Anticancer Drug Screen. Data for the mlh1 strain (AID 171);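 note: 0% = growth of vehicle-treated control cultures of the same strain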; conditions: S. cerevisiae mlh1 strain growth inhibition, hits give high values
Outline: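 Read-out: growth inhibition versus vehicle controls. Strain: engineered yeast with a defined DNA repair or cell cycle defect, compound-treated.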

[14] = NCI Yeast Anticancer Drug Screen. Data for the sgs1 strain (AID 173);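 note: 0% = growth of vehicle-only control cultures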; conditions: S. cerevisiae sgs1 mutant, hits give high values
Outline: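 Read-out: yeast growth inhibition relative to vehicle controls, following compound exposure of a strain with a defined DNA repair/cell cycle alteration.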

[15] = NCI Yeast Anticancer Drug Screen. Data for the mlh1 rad18 strain (AID 175); conditions: S. cerevisiae mlh1 rad18 strain growth inhibition, hits give high values
Outline: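 Yeast w/ defined DNA-repair lesions; compound exposure; growth vs vehicle controls → % inhibition.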

[16] = NCI Yeast Anticancer Drug Screen. Data for the rad18 strain (AID 177); conditions: S. cerevisiae rad18 mutant growth inhibition, hits give high values
Outline: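 Readout: growth inhibition vs vehicle controls. Cells: genetically altered yeast strain, DNA repair defect.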

[17] = at 5.0 µM (retest, dose inferred, filed as 0.5)
[18] = at 50.0 µM (retest, dose inferred, filed as 5.0)

Measured: growth inhibition

CC1(C)CC(=O)C(/C=N/c2nc(-c3ccc(Br)cc3)cs2)=C(O)C1
inactive: [1]; at 1.2 µM 11% | [1]; at 3.7 µM 20% | [1]; at 11.0 µM 53% | [2]; at 1.2 µM 1% | [2]; at 3.7 µM 4% | [2]; at 11.0 µM 17% | [2]; at 100.0 µM 60% | [3]; at 1.2 µM 5% | [3]; at 3.7 µM 17% | [3]; at 11.0 µM 51% | [4]; at 1.2 µM 4% | [4]; at 3.7 µM 6% | [4]; at 11.0 µM 37% | [5]; at 1.2 µM 3% | [5]; at 3.7 µM 32% | [5]; [17] -4% | [5]; at 11.0 µM 48% | [6]; at 1.2 µM 7% | [6]; at 3.7 µM 11% | [6]; [17] -10% | [6]; at 11.0 µM 35% | [7]; at 1.2 µM 6% | [7]; at 3.7 µM 6% | [7]; at 11.0 µM 36% | [8]; [17] -8% | [9]; at 1.2 µM 1% | [9]; at 3.7 µM 7% | [9]; at 11.0 µM 31% | [10]; [17] 65% | [11]; at 1.2 µM 3% | [11]; at 3.7 µM 3% | [11]; [17] -22% | [11]; at 11.0 µM 24% | [12]; at 1.2 µM 0% | [12]; at 3.7 µM 3% | [12]; at 11.0 µM 29% | [13]; at 1.2 µM 3% | [13]; at 3.7 µM 5% | [13]; at 11.0 µM 30% | [14]; at 1.2 µM 10% | [14]; at 3.7 µM 15% | [14]; at 11.0 µM 49% | [15]; [17] 0% | [16]; at 1.2 µM 2% | [16]; at 3.7 µM 5% | [16]; at 11.0 µM 37%
active: [1]; at 33.0 µM 95% | [1]; at 100.0 µM 97% | [2]; at 33.0 µM 91% | [3]; at 33.0 µM 95% | [3]; at 100.0 µM 98% | [4]; at 33.0 µM 96% | [4]; at 100.0 µM 98% | [5]; at 33.0 µM 94% | [5]; [18] 96% | [5]; at 50.0 µM 99% | [5]; at 100.0 µM 97% | [6]; at 33.0 µM 96% | [6]; [18] 97% | [6]; at 50.0 µM 97.5% | [6]; at 100.0 µM 98% | [7]; at 33.0 µM 95% | [7]; at 100.0 µM 98% | [8]; [18] 98% | [8]; at 50.0 µM 99.2% | [9]; at 33.0 µM 93% | [9]; at 100.0 µM 97% | [10]; [18] 97% | [10]; at 50.0 µM 98.3% | [11]; at 33.0 µM 96% | [11]; [18] 98% | [11]; at 50.0 µM 98.8% | [11]; at 100.0 µM 98% | [12]; at 33.0 µM 93% | [12]; at 100.0 µM 98% | [13]; at 33.0 µM 96% | [13]; at 100.0 µM 98% | [14]; at 33.0 µM 97% | [14]; at 100.0 µM 98% | [15]; [18] 99% | [15]; at 50.0 µM 98.8% | [16]; at 33.0 µM 96% | [16]; at 100.0 µM 97%

CCCCCCCCSC1=C(Cl)C(=O)C(OC)=C(OC)C1=O
inactive: [1]; at 1.2 µM -25% | [1]; at 3.7 µM -19% | [1]; at 11.0 µM 15% | [1]; at 33.0 µM 53% | [2]; at 1.2 µM -55% | [2]; at 3.7 µM -23% | [2]; at 11.0 µM -17% | [2]; at 33.0 µM 0% | [3]; at 1.2 µM -29% | [3]; at 3.7 µM -44% | [3]; at 11.0 µM -1% | [3]; at 33.0 µM 18% | [4]; at 1.2 µM -30% | [4]; at 3.7 µM -41% | [4]; at 11.0 µM -24% | [4]; at 33.0 µM 17% | [5]; at 1.2 µM -25% | [5]; at 3.7 µM -16% | [5]; [17] 25% | [5]; at 11.0 µM -17% | [5]; at 33.0 µM 19% | [5]; [18] 68% | [5]; at 50.0 µM 22.6% | [6]; at 1.2 µM -37% | [6]; at 3.7 µM -30% | [6]; [17] 24% | [6]; at 11.0 µM -4% | [6]; at 33.0 µM 13% | [6]; [18] 68% | [6]; at 50.0 µM 54.1% | [7]; at 1.2 µM -32% | [7]; at 3.7 µM -11% | [7]; at 11.0 µM -14% | [7]; at 33.0 µM 2% | [7]; at 100.0 µM 66% | [8]; [17] 22% | [8]; [18] 10% | [8]; at 50.0 µM 69.1% | [9]; at 1.2 µM -16% | [9]; at 3.7 µM -6% | [9]; at 11.0 µM 21% | [9]; at 33.0 µM 33% | [10]; [17] 13% | [10]; [18] -24% | [10]; at 50.0 µM 35.1% | [11]; at 1.2 µM -40% | [11]; at 3.7 µM -30% | [11]; [17] 20% | [11]; at 11.0 µM -43% | [11]; at 33.0 µM -15% | [11]; [18] 6% | [11]; at 50.0 µM 59% | [11]; at 100.0 µM 57% | [12]; at 1.2 µM -31% | [12]; at 3.7 µM -19% | [12]; at 11.0 µM -46% | [12]; at 33.0 µM -11% | [13]; at 1.2 µM -38% | [13]; at 3.7 µM -31% | [13]; at 11.0 µM 6% | [13]; at 33.0 µM 27% | [14]; at 1.2 µM -42% | [14]; at 3.7 µM -27% | [14]; at 11.0 µM 8% | [14]; at 33.0 µM 3% | [15]; [17] 36% | [16]; at 1.2 µM -15% | [16]; at 3.7 µM -26% | [16]; at 11.0 µM 1% | [16]; at 33.0 µM 58%
active: [1]; at 100.0 µM 87% | [2]; at 100.0 µM 88% | [3]; at 100.0 µM 73% | [4]; at 100.0 µM 85% | [5]; at 100.0 µM 83% | [6]; at 100.0 µM 80% | [9]; at 100.0 µM 80% | [12]; at 100.0 µM 87% | [13]; at 100.0 µM 78% | [14]; at 100.0 µM 80% | [15]; [18] 84% | [15]; at 50.0 µM 79.3% | [16]; at 100.0 µM 85%
